Dicer processing = blocks human Dicer maturation of pre-miR-21. Q9UPY3. cat-ELCCA pre-miR-21 Dicer processing, chemiluminescence; stronger effect = higher value. z-score at 25 µM. 47,000 tested, 6% active; in the data active = z-score above about 3, passing the limit was not always enough;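 note: plate controls were vehicle for no effect and no enzyme for full effect; higher signal means more uncleaved substrate so more Dicer inhibition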
Active calls of the source: *. The sample as a whole holds a higher share of hits than the screen did.

SMILES	Dicer processing
CCOC(=O)c1nnn2c1nc(SCc1ccc([N+](=O)[O-])cc1)c1ccccc12	-1.43
O=C(c1cccnc1Oc1ccccc1)N1CCOCC1	-0.41
COCCCN1C(=O)C(=O)/C(=C(/O)c2ccc(C)cc2)C1c1ccc(OC)c(OC)c1 (centres undefined)	8.81
CCOC(=O)C(=O)/C=C(\O)c1ccc(OC)cc1	1.88
C(=N\Nc1ncnc2c1cnn2-c1ccccc1)/c1cccs1	2.01
CC1=C(C(=O)OCC2CCCO2)C(c2cccc(Oc3ccccc3)c2)C2=C(CCCC2=O)N1 (centres undefined)	1.11
CCOc1cc(C(Nc2cc(C)ccn2)c2ccc3cccnc3c2O)ccc1OC (centres undefined)	-0.73
Cc1nc(-c2ccccc2)c2c(=O)cc(-c3ccccc3)[nH]c2n1	1.8
Cc1cc(NC(=O)c2ccccc2C(=O)O)n(C)n1	1.97
CCOC(=O)C(C=Nc1ccc(Cl)cc1Cl)C(C)=O (centres undefined)	-0.65
N=c1nc(N2CCCCC2)cc(N)n1O	1.28
Cc1ccc(C(=O)O)c2c1NC(c1ccc(Cl)cc1)C1CC=CC21 (centres undefined)	1.42
NC(=O)CSc1nc2ccc(Cl)cc2s1	-1.36
CN1CCN(CC(=O)N2c3ccccc3Sc3ccc(Cl)cc32)CC1	1.3
O=C(NC(=S)NNc1ncccc1-n1cccc1)c1ccccc1	-1.54
CCOC(=O)N1CCc2c(sc3c2C(=O)NC(/C=C\c2ccccc2)N3)C1 (centres undefined)	0.1
CCOC(=O)C(NC(=O)c1ccccc1Cl)(Nc1cccc(C)n1)C(F)(F)F (centres undefined)	1.93
O=C(Nc1ccc(F)cc1F)c1ccc2ncccc2c1	1.11
CC#C[C@]1(O)CC[C@H]2[C@@H]3CCC4=CC(=O)CCC4=C3[C@@H](c3ccc(N(C)C)cc3)C[C@@]21C	0.71
CC1=C(C)CC2C(=O)N(c3ccc(Oc4ccc(Cl)cc4)cc3)C(=O)C2C1 (centres undefined)	3.34*
Cc1nc(-c2c(Cl)cc(C(F)(F)F)cc2Cl)sc1C(=O)/C=C/N(C)C	-1.9
CCOc1ccc(C2c3c(oc4ccccc4c3=O)C(=O)N2c2nc(C)c(C)s2)cc1 (centres undefined)	0.15
Oc1c(C(c2ccccn2)N2CCCC2)ccc2cccnc12 (centres undefined)	0.52
CCC(C)NC(=O)c1c(OC)ccc([N+](=O)[O-])c1OC (centres undefined)	-0.14
Cc1ccccc1CN1C(=O)C(O)(CC(=O)c2ccccn2)c2cc(Cl)ccc21 (centres undefined)	1.81
SMILES	Dicer processing
Cc1ccccc1CSc1nc2c(c(=O)n(C)c(=O)n2C)n1C	5.15*
O=C(CC1(O)C(=O)Nc2ccccc21)c1ccc2c(c1)OCO2 (centres undefined)	0.62
CC(=O)NCc1ccccc1Br	1.14
O=C(Oc1ccc(C2=NCCS2)cc1)c1ccc(Cl)cc1	-0.57
COc1ccc(OC)c2c1nc1n2C(O)C=C(C(C)(C)C)S1 (centres undefined)	2.75
COc1ccccc1-c1c(C(F)(F)F)oc2cc(OC(=O)N3CCOCC3)ccc2c1=O	-0.43
CC1CN=C(N(C(=O)Nc2cccc(Cl)c2)C(C)c2ccccc2)S1 (centres undefined)	-0.34
CCN1C(=O)CC(N2CCN(Cc3ccc4c(c3)OCO4)CC2)C1=O (centres undefined)	-1.14
OC(C#CCN1CCOCC1)c1cccs1 (centres undefined)	4.03*
Cc1ccc(-n2cnc3cc(NCc4ccncc4)ccc32)cc1	12.6
FC(F)(F)c1cnc(CSc2nnc(SCC3CC3)s2)c(Cl)c1	-1.94
CCCCOC(=O)CNc1n[nH]c(=O)[nH]c1=O	0.68
CN(Cc1ccccc1)C(=O)Nc1ccccc1	3.71*
COc1cccc(C2CC(c3ccccc3)=NN2C(=O)CCCC(=O)O)c1OC (centres undefined)	0.83
O=C(O)CNC(=O)Cn1cnc2ccccc2c1=O	-1.8
Cc1ccc(OCCSc2nc(C)cc(=O)[nH]2)cc1	4.88*
CS(=O)(=O)NCCc1ccc(S(N)(=O)=O)cc1	6.86*
Cc1cc(C)n(S(=O)(=O)c2ccc(-c3cc(C(F)(F)F)n(C)n3)s2)n1	-0.16
Cc1ccc(C)c(COc2ccc(C)nc2NC(=O)c2ccc(F)cc2)c1	3.83*
CC1CN(CN2C(=O)c3ccccc3C2=O)CC(C)O1 (centres undefined)	3.39*
CN(C)c1c(F)cc(/C(N)=N/O)cc1F	0.46
O=S(=O)(Nc1ccccc1SCc1c(F)cccc1Cl)c1cccs1	1.96
Nc1c(C(=O)CCC(=O)O)oc2ccc(Br)cc12	-2.6
COC(=O)c1ccc(C(=O)Nc2c(C(N)=O)oc3ccccc23)cc1	3.59*
COC(=O)c1c(C)oc2ccc(NS(=O)(=O)c3ccc(Br)cc3)cc12	0.56
SMILES	Dicer processing
Cc1ccc(-c2nnc(-c3ccccc3)o2)cc1	1.99
COc1ccc(C2SCCN2S(=O)(=O)c2ccc(C)cc2)cc1OC (centres undefined)	0.74
O=C(CN1CCCCC1)N1c2ccccc2Sc2ccccc21	-0.03
Clc1ccc(-c2nn3c(COc4ccccc4)nnc3s2)cc1	1.07
COC(=O)C1=C(C)N=C2SCCC(=O)N2C1c1ccc(C(C)(C)C)cc1 (centres undefined)	0.32
CC(=O)N1c2ccccc2NC2=C(C(=O)CC(C)(C)C2)C1c1ccc(-c2cccc(C(=O)O)c2)o1 (centres undefined)	-0.59
COC(=O)Cc1nc(NC(=O)C2CCC2C(=O)O)sc1C (centres undefined)	3.33*
CCn1c(SCCOc2ccccc2F)nc2ccccc21	1.96
CC(C)Oc1ccc(C2Nc3ccccc3NC3=C2C(=O)CC(C)(C)C3)cc1 (centres undefined)	-1.89
O=C(c1ccccc1)n1ccc(-c2cccs2)n1	-3.12
COc1ccc(S(=O)(=O)N(CCC#N)C2CCCc3ccccc32)cc1OC (centres undefined)	23.4
COc1ccc2nc(C)cc(Nc3ccc(Br)cc3)c2c1	5.05*
N#Cc1c2c(c(NCCN3CCOCC3)n3c1nc1ccccc13)CCCC2	56.2
O=C1CC(c2cccc3ccccc23)Sc2nc(-c3ccccc3)nn21 (centres undefined)	4.37*
COc1cc(S(=O)(=O)Nc2ccccn2)ccc1Br	-0.27
O=C1CSC(=O)N1c1ccc(C(F)(F)F)cc1	3.93*
Fc1ccccc1OCc1nc(-c2ccccc2)no1	0.57
CC(C)(C)NC(=S)N/N=C/c1c(Cl)cccc1Cl	-2.02
COc1ccc2c3c([nH]c2c1)C(C)(C(=O)O)NCC3 (centres undefined)	4.81
c1ccc(-c2cnc(-c3cccc4ccccc34)o2)cc1	-0.78
CC(=O)Nc1c(C)nn(C(C)=O)c1C	0.78
Cc1c(NC(=O)COC(=O)CN2C(=O)C(=O)c3ccccc32)c(=O)n(-c2ccccc2)n1C	3.78*
CSc1nnc2c(n1)OC(c1ccc(C)cc1)Nc1ccccc1-2 (centres undefined)	-0.71
C=C(C)c1cccc(C(C)(C)NC(=O)NCc2ccc(Cl)cc2)c1	0.35
Cc1ccc(C2CC(C(F)(F)F)n3ncc(C(=O)NCc4cn(C)nc4C)c3N2)cc1 (centres undefined)	-0.66
SMILES	Dicer processing
COc1ccc(Cn2c(=O)oc3ccccc32)cc1OC	-0.24
CCCOc1ccc(N2C(=O)CC(SCCN)C2=O)cc1 (centres undefined)	-0.11
Cc1ccc(C(=O)CSc2nccc(-c3nn(-c4ccc(F)cc4)ccc3=O)n2)cc1	0.85
O=c1nc(-c2ccccc2)c2ccccc2[nH]1	6.58
Oc1ccc(Cl)cc1-c1ccnc2cc(-c3ccccc3)nn12	9.29*
O=C(c1ccccc1)n1ccc(-c2ccc(C#Cc3ccccc3)s2)n1	-0.71
COc1ccc(-c2cc(C(F)(F)F)n3nc(N)nc3n2)cc1OC	5.47*
O=C1OC(/C=C/c2ccccc2)=NC/1=C/c1ccc(Cl)cc1	2.09
CN1CCC(=C2c3ccccc3CCc3sccc32)CC1	-0.1
CCCCOCC1CC2(CC(C)(c3csc(N)n3)OC2=O)C(=O)O1 (centres undefined)	-0.37
Cc1ccc(S(=O)(=O)NC(=O)OCC2CN(Cc3ccccc3)CCO2)cc1 (centres undefined)	0.79

Source: PubChem
